Compounds with a hit are over-represented: about 5.5% of the library has one in this group of screens.
CtBP-E1A blk: inhibitors of CtBP/E1A interaction. AlphaScreen GST-E1A/His-CtBP binding, 1536-well; active compounds read low. activity change, % (no concentration beside the values). 340,000 compounds, 0.49% hits; in the data active = activity change below about -65%; inconclusive = mostly about -30% to -63%; also: % is scaled to controls: 0 for no effect and ±100 for the full control effect
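Homogeneous bead-based format: GST-tagged E1A captured on glutathione donor beads, His-tagged CtBP on nickel acceptor beads; compounds precede bead addition by 2 h at 37 °C.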
CBFb RUNX1 block: CBF-beta/RUNX1 interaction disruption. Q01196+Q13951. AlphaScreen CBFb-His/RUNX1-biotin binding, biochemical. Potency, µM (titrated, usually from 59.8 µM), for the others: top-dose activity, negative = inhibition, hits mostly inhibitors. 230,000 tested, under 10 active. AID 1477; also: % of control where 0% means no effect
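Bead-based AlphaScreen assay; binding partners His-tagged CBF-beta and biotinylated RUNX1 at 30 nM each. Compound exposure 15 min after a 20-min protein preincubation; bead step 90 min; all steps at room temperature.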
RORgamma inh: inhibitors of mouse ROR gamma transcriptional activity; P51450; Drosophila S2 Gal4-RORgamma UAS-luciferase reporter, 20 h; Potency, µM (top dose mostly 53.6 µM), for inactives: at the top dose activity change, negative = inhibition, hits mostly inhibitors; 310,000 compounds, 5.4% hits; AID 2551; also: potency is read from the fitted curve at half-maximal effect; % is scaled to controls: 0 for no effect and ±100 for the full control effect; nearly all actives have a fitted effect of over 60% in size
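Drosophila S2 cells stably expressing Gal4-DBD/mouse RORγ fusion under metallothionein promoter plus UAS-luciferase; compound 1 h, then 700 uM CuSO4 induction for 20 h at ambient temperature; inhibition read as reduced luminescence.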
Six1-Eya2 inh: inhibitors of human Six1/Eya2 interaction | Q15475+O00167 | AID 651725 | AlphaScreen GST-Six1/His-Eya2 binding, biochemical; active compounds read low | 360,000 compounds, 0.56% hits | activity change, % (test concentration not listed); in the data active = activity change below about -65%; inconclusive = mostly about -30% to -63%; also: % is scaled to controls: 0 for no effect and ±100 for the full control effect
Target sequence (O00167 whole entry, looked up): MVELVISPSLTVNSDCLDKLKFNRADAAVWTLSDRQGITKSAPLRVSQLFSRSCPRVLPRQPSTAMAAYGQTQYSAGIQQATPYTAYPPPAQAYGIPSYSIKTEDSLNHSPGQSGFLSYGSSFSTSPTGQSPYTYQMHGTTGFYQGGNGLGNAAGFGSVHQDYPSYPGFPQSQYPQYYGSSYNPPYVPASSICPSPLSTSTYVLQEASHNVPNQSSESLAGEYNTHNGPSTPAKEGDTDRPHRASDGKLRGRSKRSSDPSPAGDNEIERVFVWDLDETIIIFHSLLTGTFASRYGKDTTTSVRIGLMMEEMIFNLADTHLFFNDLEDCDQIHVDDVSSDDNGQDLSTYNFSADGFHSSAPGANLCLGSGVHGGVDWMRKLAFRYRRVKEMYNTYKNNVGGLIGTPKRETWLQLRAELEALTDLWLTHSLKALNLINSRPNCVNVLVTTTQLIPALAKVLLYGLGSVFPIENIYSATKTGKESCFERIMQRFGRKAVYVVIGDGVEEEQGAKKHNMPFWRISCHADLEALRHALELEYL
Target sequence (Q15475 whole entry, looked up): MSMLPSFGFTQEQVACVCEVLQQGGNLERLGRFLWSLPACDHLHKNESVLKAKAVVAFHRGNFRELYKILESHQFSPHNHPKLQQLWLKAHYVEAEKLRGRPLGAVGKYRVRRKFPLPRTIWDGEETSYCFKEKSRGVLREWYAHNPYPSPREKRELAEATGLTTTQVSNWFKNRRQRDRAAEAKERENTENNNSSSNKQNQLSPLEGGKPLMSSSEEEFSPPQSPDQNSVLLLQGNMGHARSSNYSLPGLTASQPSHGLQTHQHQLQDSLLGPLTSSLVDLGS
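AlphaScreen with GST-Six1 and His-Eya2 (5X mix: 250 nM and 500 nM), glutathione donor and nickel acceptor beads; buffer 50 mM Tris pH 8.0, 300 mM NaCl, 1 mM TCEP; 1 h at 37 C in the dark.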
Gal4-VP16 FLuc: inhibits Gal4-VP16 luciferase reporter, ROR gamma counter-screen | Potency, µM (titrated, usually from 53.6 µM), for the others: top-dose activity, negative = inhibition, hits mostly inhibitors | Drosophila S2 Gal4-VP16 UAS-luciferase, luminescence, 20 h | AID 2546 | 310,000 compounds, 3.5% hits;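 also: Gal4-VP16 expression switched on by copper sulfate through the metallothionein promoter; potency is read from the fitted curve at half-maximal effect; % is scaled to controls: 0 for no effect and ±100 for the full control effect; nearly all actives have a fitted effect of over 50% in size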
MBNL1-CUG inh: MBNL1-poly(CUG) RNA binding inhibition; Q9NR56; TR-FRET MBNL1-His/biotin-(CUG)12 binding, 665/545 ratio; Potency, µM (highest dose often 57.5 µM), without a hit: at the highest dose activity change, negative = inhibition, most hits filed as inhibitors; 280,000 compounds, 0.036% hits; AID 2675; active = well fitted inhibition curve with a large enough effect in the signal ratio, with a control signal flat, not every such curve was filed as active; inconclusive = small, poorly fitted or top-dose-only effect, or effect the other way, or a change in a side signal; inactive = no such curve, though single readings can be large or run the other way; the % refers to the signal ratio; also: potency is read from the fitted curve at half-maximal effect; % is scaled to controls: 0 for no effect and ±100 for the full control effect
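Inhibition of protein-RNA binding appears as loss of TR-FRET between terbium anti-His antibody on MBNL1-His and streptavidin-XL665 on biotin-(CUG)12. Activity is normalized to buffer-only and uninhibited-complex controls.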
Numbers without * were called inactive; ? = inconclusive; nt = no result given. Unless noted, calls follow the shape of the dose curve; as a rule, active = well fitted curve in the direction sought with a large enough effect; inconclusive = small, poorly fitted or top-dose-only effect, or another doubt; inactive = no such curve, though single readings can be large; an effect the other way counts as inactive or inconclusive.

SMILES	CtBP-E1A blk	CBFb RUNX1 block	RORgamma inh	Six1-Eya2 inh	Gal4-VP16 FLuc	MBNL1-CUG inh
O=S(=O)(NC(=S)NC1CCCCC1)c1ccccc1	8	0%	4.5µM*	5	?	6%
Cn1nc(-c2ccc(Cl)cc2)c2cc(C(=O)N3CCN(c4ccccn4)CC3)sc21	7	3%	18%	2	13µM*	1%
CCOc1ccc(/C=N/NC(=S)Nc2c(C)cccc2C)cc1	-4	-1%	1µM*	-8	2µM*	-1%
CCn1c(COc2ccc(C(C)C)cc2)nnc1SCC(=O)Nc1nccs1	-5	5%	11µM*	0	?	-2%
Cc1cccc(NC(c2ccc(O)cc2)c2ccc3ccc(C)nc3c2O)n1 (centres undefined)	?	-2%	10µM*	-23	-4%	22%
CCn1c(-c2cccc(Cl)c2)n[nH]c1=S	3	-3%	6.3µM*	4	11µM*	9%
CCNc1nc(NCC)nc(OCCOC(C)=O)n1	5	-2%	-8%	8	5%	?
Cc1ccc(NC(=O)C2CC(O)CN2C(=O)OCc2ccccc2)cc1C (centres undefined)	1	nt	nt	-6	nt	-9%
CCNc1ncc2nc(-c3cn(C)c4ccccc34)c(=O)n(Cc3cccc(OC)c3)c2n1	nt	nt	-22%	nt	5%	nt
CC[C@@H](C)[C@H](CNC)NC[C@@H](Cc1cccc2ccccc12)NCCc1cccc(C(F)(F)F)c1	-20	nt	13µM*	0	?	1%
COc1ccc(-c2nc3ccccc3n(CC(C)C)c2=O)cc1	-2	nt	nt	8	nt	nt
CCN(CC(=O)N1CCCC1)S(=O)(=O)c1ccc(OC)cc1	6	nt	24%	15	2%	-2%
CC(C)(C)c1ccc(/C=C2\Oc3cc(O)ccc3C2=O)cc1	-17	nt	?	2	?	0%
COC(=O)c1ccc(NC(=S)NC2CCCCC2)cc1	-2	5%	7.1µM*	1	?	-6%
O=C(NC(=S)Nc1nc(-c2ccccc2)cs1)c1cccnc1	-9	-7%	4µM*	-7	-13%	-6%
NC(=O)c1cc2ccccc2o/c1=N/NC(=O)c1cccs1	-26	8%	30%	?	-9%	?
O=C(Oc1ccc(Cl)c2cccnc12)c1ccco1	-83*	-24%	0.89µM*	-88*	1.6µM*	13%
COc1ccccc1-c1cc(C(F)(F)F)nc(S(=O)(=O)CCCC(=O)N2CCOCC2)n1	2	-1%	5.6µM*	-4	7.1µM*	-2%
O=C(Cc1ccc(Br)c2ccccc12)N/N=C/c1ccccn1	-6	-25%	7.9µM*	-16	-19%	24%
Cc1nn(C)c(Cl)c1NC(=O)OCc1ccc(Cl)cc1Cl	1	0%	?	-3	8.9µM*	5%
O=C(CSc1nnc(C2CC2)n1C1CC1)c1ccccc1F	nt	nt	nt	-6	nt	nt
Fc1ccc(Cn2cnc3ccccc32)cc1	5	1%	-34%	0	23%	-7%
COc1cccc([C@@H]2Oc3ccc(Br)cc3C(=O)[C@H]2OC(=O)NS(=O)(=O)c2ccc(C)cc2)c1	nt	0%	-6%	nt	7%	nt
CC1(C)Cc2c(cnn2-c2cccc(F)c2)C(NC(=O)CN2CCCC2=O)C1 (centres undefined)	4	nt	19%	2	-3%	0%
CC1(C)CC(n2c(=S)[nH]c3ccccc3c2=O)CCO1 (centres undefined)	10	9%	8.9µM*	1	8.9µM*	-7%
SMILES	CtBP-E1A blk	CBFb RUNX1 block	RORgamma inh	Six1-Eya2 inh	Gal4-VP16 FLuc	MBNL1-CUG inh
COc1ccc(Nc2nc(Nc3ccc(OC)cc3)nc(-n3[nH]c(=O)c(C)c3C)n2)cc1	?	-22%	1.3µM*	?	4µM*	-6%
CCC(=O)NC(=S)Nc1ccccc1C(=O)OC	11	3%	13µM*	3	?	nt
Cc1cc(SCC(=O)c2cccs2)n2nc(C)c(-c3ccccc3)c2n1	5	?	3.2µM*	-2	5.6µM*	9%
COc1cccc(CC(=O)OCC(=O)N(C)CC(=O)Nc2ccc(Cl)c(C(F)(F)F)c2)c1	-14	nt	nt	-1	nt	nt
CC(C)c1ccc(NC(=S)N2CCN(S(=O)(=O)c3ccccc3)CC2)cc1	-8	nt	11µM*	-7	?	1%
O=C(N/N=C/c1c[nH]c2ccccc12)c1cc(Br)ccc1O	-25	nt	5.6µM*	-8	7.9µM*	0%
CCOC(=O)CNC(=O)CSc1nnc(NC(=O)c2ccc(C)cc2)s1	3	2%	5.6µM*	4	6.3µM*	6%
COc1ccccc1/C=C/C=N/n1c(-c2ccncc2)n[nH]c1=S	-11	?	?	5	?	2%
Cc1ccc(NC(=S)NCCSc2ccc(Cl)cc2)c(C)c1	-5	-1%	0.79µM*	-11	1µM*	?
Cc1ccc(S(=O)(=O)CCC(=O)OCC(=O)Nc2cc(S(=O)(=O)N3CCOCC3)ccc2C)cc1	1	nt	nt	-1	nt	nt
COc1ccc(NC(=O)N2CC[C@@]3(CCCN(C(C)=O)C3)C2)cc1	nt	nt	3%	nt	2%	nt
Cc1ccc(NC(=S)NCc2ccc(F)cc2)cc1	2	nt	nt	3	nt	nt
S=c1nc(-c2ccc(Br)cc2)[nH]c2ccccc12	0	5%	?	2	-4%	nt
O=C(c1cc(C(F)(F)F)cc(C(F)(F)F)c1)N1CCC2(CCN(Cc3ccncc3)CC2)CC1	nt	nt	-4%	nt	1%	nt
CC(=O)Nc1ccc(C(=O)N/N=C/c2ccccc2OC(=O)c2ccc(Cl)cc2)cc1	?	-9%	?	-22	-8%	-11%
